The text below walks through data of PubChem BioAssay (NCATS).

Calls of active or inactive are those of the source. A call without a number means that no potency is given here. Calls come from the whole dose curve; as a rule, active = well fitted inhibition curve with a large enough effect; inconclusive = small, poorly fitted or top-dose-only effect; inactive = flat fitted curve, though single readings scatter. *1 amine or outer side, *2 acyl side, *3 side chain or, on linkers, in order; H or OH if unused. Where a SMILES comes first, the peptide text is derived from it. [ ]: non-standard residue; d: D form. X4 = CC(C)=CCc1cc(C(O)C(N[*:1])C(=O)[*:2])ccc1O

This test concerns Nanoluciferase (engineered Oplophorus gracilirostris luciferase). As to the kind of experiment: Primary Nanoluciferase (NLuc) qHTS assay for identification of artifact compounds. (AID 1845222).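 Note: NLuc secreted into diluted conditioned medium of S16 cells.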 Particulars: NLuc-conditioned medium, Nano-Glo luminescence, 5 min; series mostly up to 54.1 µM. A digest of the protocol: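 S16 cell supernatant NLuc, 1:55; cpds qHTS; 15 min RT dark; Nano-Glo substrate 1:100, 5 min; luminescence; Hill fit of % inhibition.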
`CC1CC[C@]2(C(=O)O)CC[C@]3(C(=O)O)C(=CCC4[C@@]5(C)CC[C@H](O[C@@H]6O[C@H](CO)[C@@H](O)[C@H](O)[C@H]6O)C(C)(C)C5CC[C@]43C)C2C1C` (some centres undefined): the Potency result was “inactive”.

Regarding `C[C@H]1CC(=O)Nc2cccc(-c3cnn(C(C)(C)C)c3)c2N1`, the Potency result is “inactive”.

As for `CC12CCC(OC3OC(CO)C(O)C(OC4OC(CO)C(O)C(O)C4O)C3O)CC1CCC1C2CCC2(C)/C(=C3/COC(=O)C3)CCC12O` (centres undefined), the Potency result is “inactive”.

Consider `NC(=O)[C@H]1CCS[C@@H]2C[C@]3(CCCN3C(=O)Cc3ccc(NC(=O)COc4ccc(Cl)cc4Cl)cc3)C(=O)N12`, for which the Potency result was “inactive”.

`O=C(O)CC(=O)OC[C@H]1O[C@@H](Oc2ccc3c(c2)OC[C@H]2c4cc5c(cc4O[C@@H]32)OCO5)[C@H](O)[C@@H](O)[C@@H]1O`: the Potency result is “inactive”.

Consider `COC(=O)C1=CO[C@@H](O[C@@H]2O[C@H](CO)[C@@H](O)[C@H](O)[C@H]2O)[C@@H]2[C@@](C)(O)[C@@H](OC(=O)/C=C/c3ccc(O)cc3)C[C@]12O`, for which the Potency entry was “inactive”.

For `CC(C)=CCc1cc(C(O)C2NC(=O)CNC(=O)C(Cc3c[nH]c4ccccc34)NC(=O)C3CCCN3C(=O)CNC(=O)C(C(C)C)NC(=O)CNC2=O)ccc1O` (centres undefined) (cyclo(G[X4]GVGPW); configuration not given here), the activity, negative = inhibition was -5.03% [at 11.6 µM] (inactive).

Regarding `C[C@@H]1CN(Cc2ccccc2)C[C@H]1c1nc2c(cnn2C2CCOCC2)c(=O)[nH]1`, the Potency result is “inactive”.

For the compound `C=C[C@]1(C)C=C2CCC3C(C)(CCC[C@@]3(C)C(=O)O)C2CC1` (some centres undefined), the Potency entry is “inactive”.
